CHX counter: affects cycloheximide protein synthesis inhibition readout, counter-screen; cell reporter, cycloheximide protein synthesis inhibition counterscreen; max response, %; actives 12% (n = 300,000); in the data active means max response mostly above about 13%, no sharp cut-off; inactive means mostly below about 14%; further: read at 38.3 µM for the half of the compounds with a filed dose
HCMV inh: human cytomegalovirus inhibition | HFF cells, HCMV-luciferase reporter, 72 h; active compounds read low | activity change, negative = inhibition, % at 57.5 µM | actives 4.5% (n = 410,000); in the data active means activity change below about -60%; inconclusive means no clear call, values can overlap the other calls; inactive means above about -39%
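Two-dose cell screen: HFF monolayers treated with compounds and infected with luciferase-expressing HCMV at 1 PFU/cell, 72 h at 37C, then lysed for luciferase measurement.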
Pf growth 96h: inhibits malaria parasite growth, 96 h. P. falciparum luciferase reporter growth, 96 h. Potency, µM (top dose mostly 28.7 µM), usual class: inhibitors. actives 6.9% (n = 320,000)
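Delayed-death screen, second-generation endpoint: infected erythrocytes, 2% hematocrit, 0.05% parasitemia final; 96 hours at 37 C, 5% CO2; luciferase detection reagent; luminescence decrease equals reduced growth.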
Shiga toxin inh: blocks Shiga toxin action in Vero cells | inhibition, % at 38.7 µM | Vero cells, Shiga toxin protein synthesis inhibition reporter | AID 2315 | actives 9.2% (n = 290,000); in the data active means inhibition mostly above about 28%, no sharp cut-off; inactive means mostly below about 43%
Pf growth 48h: inhibits P. falciparum growth in the first generation, 48 h; P. falciparum luciferase growth in erythrocytes, 48 h; Potency, µM (titrated, usually from 28.7 µM), usual class: inhibitors; actives 5.9% (n = 310,000)
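In quantitative HTS format, infected erythrocytes bearing luciferase-reporter parasites were treated for a single generation at 37 C. Luminescence after adding detection reagent served as the growth measure.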
HCV inh: HCV inhibition; Huh7.5.1 HCVcc-Cre infection, luciferase reporter, 44 h; Potency, µM (series often up to 41.8 µM), usual class: inhibitors; actives 3.4% (n = 340,000)
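1,000 cells/well; 4 h culture; + compound; + HCVcc-Cre (~0.5 moi); 44 h; luciferase substrate, RT 15 min; read 15 sec.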
Large screens that a line does not name were inactive. The list is not random: actives were taken first. Their share in the collection is about 21%. Unless noted, the call rests on the fitted dose curve; in most records, active means well fitted inhibition curve with a large enough effect; inconclusive means small, poorly fitted or top-dose-only effect, or another doubt; inactive means no such curve, though single readings can be large or run the other way.

Cc1nn(-c2ccccc2)c(C)c1C(=O)NCc1ccc(F)cc1	HCMV inh inconclusive
COc1ccc2c(c1)C(=O)N1[C@H]3c4cc(Cl)ccc4OC[C@@H]3[C@H](c3ccccc3)[C@]1(C)C(=O)N2	HCMV inh -60, HCV inh inconclusive (no result: CHX counter, Pf growth 96h, Shiga toxin inh, Pf growth 48h)
CCOc1ccc(N(C)S(=O)(=O)c2ccc(-c3cc(C)no3)s2)cc1	Pf growth 96h inconclusive, Pf growth 48h inconclusive, HCV inh 10µM
CCc1ccc(NC(=O)c2ccc(OC)c([N+](=O)[O-])c2)cc1	CHX counter 37, Pf growth 96h inconclusive, Shiga toxin inh 90, HCV inh inconclusive
CCC(C)(C)NC(=O)C(c1ccc(C)cc1)N(CC1CCCO1)C(=O)CCC(=O)Nc1ccccn1 (stereo not drawn)	HCMV inh inconclusive, Pf growth 96h 12µM, Pf growth 48h inconclusive
c1ccc(CCCCc2ccncc2)cc1	HCMV inh -63.0 (no result: CHX counter, Pf growth 96h, Shiga toxin inh, Pf growth 48h)
O=C(/C=C/c1cccs1)NCc1ccc2c(c1)OCO2	CHX counter 37.1, Shiga toxin inh 33.9
CCN(CC)C(=O)c1[nH]cnc1C(=O)N[C@@H](CCCCNC(=O)OC(C)(C)C)C(=O)OC(C)(C)C	Pf growth 96h inconclusive, Pf growth 48h inconclusive
CCOc1cc(C2NC(=O)c3c(sc4c3CCN(C)C4)N2)ccc1OC(=O)c1ccccc1Cl (stereo not drawn)	none (no result: CHX counter, Pf growth 96h, Shiga toxin inh, Pf growth 48h, HCV inh)
Clc1ccc(OCCn2ccnc2)c(Cl)c1	Pf growth 48h inconclusive, HCV inh inconclusive
c1ccc2c(Cn3nnc4ccccc43)cccc2c1	none (no result: Pf growth 96h)
CSc1nccc(Oc2cccc(C#N)c2)n1	HCMV inh -61
CCN(C(=O)COC(=O)c1ccc(=O)n(Cc2ccccc2)n1)C1CCCCC1	none (no result: CHX counter, Shiga toxin inh)
COc1ccc(C2CC(c3ccc4ccccc4c3)=NN2C(=O)COC(=O)C2CCC(=O)N2)cc1 (stereo not drawn)	CHX counter 47, Shiga toxin inh 127
COc1ccc(C(=O)Nc2ccccc2C(=O)N(Cc2ccco2)C(C(N)=O)C(C)C)cc1 (stereo not drawn)	HCMV inh -76
Cc1ccccc1OCC(O)Cn1c(=N)n(CCN2CCOCC2)c2ccccc21 (stereo not drawn)	HCMV inh inconclusive, Pf growth 96h inconclusive, Pf growth 48h inconclusive, HCV inh inconclusive
N#Cc1cccn1-c1nccc(-c2cccs2)n1	CHX counter 29, Shiga toxin inh 77, HCV inh inconclusive
CCc1ccc(C2CC(=O)c3c([nH]c(C(=O)OCC4CCCCC4)c3C)C2)cc1 (stereo not drawn)	none (no result: CHX counter, Pf growth 96h, Shiga toxin inh, Pf growth 48h, HCV inh)
CCOc1ccc(-c2cc(C)[n+](CCc3ccc(OC)c(OC)c3)c(-c3ccc(OCC)cc3)c2)cc1	HCMV inh -98, Pf growth 96h inconclusive, Pf growth 48h inconclusive, HCV inh 5.6µM
COCc1ccc(CN2CCC(C(=O)Nc3cccc(-c4cccc(Cl)c4)c3)CC2)o1	Pf growth 96h inconclusive, Pf growth 48h 13µM, HCV inh 10µM
CCCC(=O)n1nc(-c2ccco2)nc1NCc1ccccc1Cl	none (no result: CHX counter, Pf growth 96h, Shiga toxin inh, Pf growth 48h, HCV inh)
COc1ccc(CCNC(=O)C(=O)NCC2OCCN2S(=O)(=O)c2ccc3c(c2)OCCO3)cc1OC (stereo not drawn)	Pf growth 96h 12µM, Pf growth 48h inconclusive, HCV inh inconclusive
Cc1ccc(-n2ncc3c(=O)n(CC(=O)OCc4ccccc4)cnc32)cc1	CHX counter 31 (no result: Pf growth 96h, Pf growth 48h)
COc1ccc(N(CC(=O)NCc2ccccc2)C(=O)CCC(=O)Nc2cc(C)ccn2)c(OC)c1	Pf growth 96h 0.47µM, Pf growth 48h 1.7µM
Fc1ccccc1N1CCN(Cc2cc(-c3ccccc3)on2)CC1	HCMV inh inconclusive
Cc1cccc(NC(=O)CCS(=O)(=O)c2ccccc2)c1	CHX counter 30, Shiga toxin inh 47
CCCN(CC(=O)Nc1ccc(F)c(F)c1F)C(=O)c1cc([N+](=O)[O-])ccc1N1CCOCC1	Pf growth 96h inconclusive (no result: CHX counter, Shiga toxin inh)
Cc1ccc(C)c(N(C(=O)Cc2cccs2)C(C(=O)NC2CCCC2)c2ccc(C)o2)c1 (stereo not drawn)	HCMV inh inconclusive, Pf growth 48h inconclusive
CC(Oc1ccc(Cl)cc1)C(=O)Nc1nccs1 (stereo not drawn)	CHX counter 17, Shiga toxin inh 56, Pf growth 48h 4.1µM (no result: Pf growth 96h)
CCN1CCN(c2cc(C(C)C)nc3c(-c4ccccc4)c(C)nn23)CC1	HCMV inh -92.7, Pf growth 96h 14.7µM, Pf growth 48h inconclusive
CC1(C(=O)Nc2nccs2)CCN1C(=O)C1(c2ccccc2)CC1 (stereo not drawn)	none (no result: CHX counter, Pf growth 96h, Shiga toxin inh, Pf growth 48h, HCV inh)
Cc1ccc(C)n1-c1nccc(-c2cccs2)n1	Pf growth 96h inconclusive
CC1CCCC(C)N1C(=O)CN1C(=O)NC2(CCOc3ccccc32)C1=O (stereo not drawn)	none (no result: CHX counter, Shiga toxin inh)
Cc1ccc([C@H]2C[C@H](O)[C@@H](n3cc(COC(=O)c4ccccc4)nn3)CN2Cc2cccs2)cc1	none (no result: CHX counter, Pf growth 96h, Shiga toxin inh, Pf growth 48h, HCV inh)
COc1c(Cl)cc(C(=O)Nc2cccnc2)cc1Cl	none (no result: CHX counter, Pf growth 96h, Shiga toxin inh, Pf growth 48h, HCV inh)
